Compound activity as filed in PubChem.
Most compounds without a hit are left out; they make up all but 9.3% or so of the library.
FLuc modulator = inhibits or activates purified firefly luciferase, miR-21 counter-screen | purified FLuc, Km substrates, luminescence inhibition | Potency, µM (titrated, usually from 57.5 µM), most hits filed as inhibitors | hit rate 6.9% among 360,000 | AID 588342; note: nearly all actives have a fitted effect of over 55% in size
Target sequence (P08659 whole entry, looked up): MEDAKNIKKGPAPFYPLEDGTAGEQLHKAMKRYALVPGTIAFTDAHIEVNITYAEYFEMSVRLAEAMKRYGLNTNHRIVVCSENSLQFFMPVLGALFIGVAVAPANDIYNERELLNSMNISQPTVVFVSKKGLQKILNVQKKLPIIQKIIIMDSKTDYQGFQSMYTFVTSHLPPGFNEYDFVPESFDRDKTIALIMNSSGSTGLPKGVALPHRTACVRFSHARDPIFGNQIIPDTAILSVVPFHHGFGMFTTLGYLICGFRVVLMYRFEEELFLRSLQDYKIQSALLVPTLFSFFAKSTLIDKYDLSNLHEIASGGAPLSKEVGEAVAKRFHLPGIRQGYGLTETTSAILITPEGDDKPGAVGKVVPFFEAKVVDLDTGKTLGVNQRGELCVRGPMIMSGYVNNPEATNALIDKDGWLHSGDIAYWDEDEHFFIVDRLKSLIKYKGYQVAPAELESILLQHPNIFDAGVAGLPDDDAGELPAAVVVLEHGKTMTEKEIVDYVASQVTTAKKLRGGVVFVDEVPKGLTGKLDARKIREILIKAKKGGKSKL
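Purified P. pyralis luciferase, 10 nM final, with Km-level 10 uM D-luciferin and 10 uM ATP in 50 mM Tris acetate pH 7.5, 10 mM Mg acetate, 0.01% Tween-20, 0.05% BSA; 6-point qHTS titration about 60 µM downward; luminescence read.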
ELG1 genotoxic = genotoxicity induction in ELG1-luciferase HEK293T cells | HEK293T ELG1-luciferase reporter, luminescence, 16 h | Potency, µM (series often up to 46 µM), usual class: activators | hit rate 1.3% among 330,000 | AID 504466; note: nearly all actives have a fitted effect of over 60% in size
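Genotoxic stress is detected as increased luminescence from luciferase-tagged ELG1 in HEK293T cells, measured with ONE-Glo after a 16 hr treatment at 37 °C.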
Rab9 prom act = activates the Rab9 promoter; Huh7 Rab9 promoter-luciferase reporter, luminescence, 24 h; Potency, µM (doses to about 9.22 µM), hits mostly activators; hit rate 2.8% among 320,000; note: nearly all actives have a fitted effect of over 60% in size
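Luciferase signal after 10 min detection reagent at ambient indicates Rab9 promoter upregulation; stably transfected Huh7 cells were treated 24 h with compound in DMSO at 37 °C, 5% CO2.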
SMN2 splice enh = SMN2 splice variant enhancement | hit rate 2.8% among 210,000 | HEK293 SMN2-luciferase splicing reporter, luminescence, 30-36 h | AID 1458 | Potency, µM (top dose mostly 46.1 µM), most hits filed as activators; note: nearly all actives have a fitted effect of over 55% in size
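HEK293 cells carry an SMN2 minigene-luciferase reporter in which exon 7 inclusion puts luciferase in frame. Cells were seeded at 2000 cells/well, attached for 10-12 hours, then exposed to compounds for 30-36 hours at 37C before ONE-Glo luminescence.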
ELG1 repair inh = ELG1-dependent DNA repair inhibition | HEK293T ELG1-luciferase reporter, luminescence, 16 h; DNA damage induced by 5-fluorouridine | Potency, µM (doses to about 46.1 µM), most hits filed as inhibitors | hit rate 2.3% among 330,000 | AID 504467; note: nearly all actives have a fitted effect of over 55% in size
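Step one: seed 2,000 cells per well. Step two: pin-transfer compound or DMSO alongside 5-fluorouridine. Step three: incubate 16 hr, 37 °C, 5% CO2. Step four: add ONE-Glo, wait 30 min, read luminescence.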
NPC1 prom act = activates the NPC1 promoter. hit rate 2.4% among 320,000. Huh7 NPC1 promoter luciferase reporter, 24 h. Potency, µM (doses to about 9.22 µM), usual class: activators. AID 485313; note: nearly all actives have a fitted effect of over 60% in size
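Cells: Huh7 expressing luciferase under the NPC1 promoter, 1500/well. Seeded 2 h, compound added, incubated 24 h at 37 °C. Luciferase reagent, 10 min ambient, then luminescence.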
A number is an active result; i = inactive; ? = inconclusive; nt = not tested or not shown; ! = repeats disagree; [ ] = remark or other dose. Calls come from the whole dose curve; as a rule, active = well fitted curve in the direction sought with a large enough effect; inconclusive = small, poorly fitted or top-dose-only effect, or another doubt; inactive = no such curve, though single readings can be large; an effect the other way counts as inactive or inconclusive.

SMILES	FLuc modulator	ELG1 genotoxic	Rab9 prom act	SMN2 splice enh	ELG1 repair inh	NPC1 prom act
CC(C)OCCCNC(=O)CN1C(=O)CSc2ccc(S(=O)(=O)N3CCOCC3)cc21	i	nt	nt	nt	nt	nt
CC(C)(C)NC(=O)C(=O)N/N=C/c1cccs1	15.1µM	?	1.78µM	?	?	?
C/C(=C\c1ccccc1)C(=O)NCCc1ccccc1	3.38µM	4.61µM	0.708µM	11.2µM	?	1.41µM
Cc1ccc(-c2cc(-c3ccccc3[N+](=O)[O-])[nH]n2)c(O)c1	?	?	3.55µM	17.8µM	?	?
COc1ccccc1CNC(=O)CN(C)S(=O)(=O)c1ccc(F)cc1	i	i	i	nt	i	i
O=C(N/N=C/c1ccccc1[N+](=O)[O-])c1ccc2nc[nH]c2c1	13.5µM	?	2.82µM	nt	?	?
COc1ccc(/C=C/C(=O)Nc2ccc(S(=O)(=O)N3CCOCC3)cc2)c(OC)c1	?	i	i	nt	23µM	i
CCCSCCCNC(=O)c1ccc(C)c(NC(=O)c2nsc3ccccc23)c1	i	nt	nt	nt	nt	nt
COc1cc(O)oc1C=Nc1ccccc1	i	i	i	i	i	i
O=C(NCC(c1cccs1)S(=O)(=O)c1cccs1)c1ccccc1 (configuration not stated)	i	nt	nt	nt	nt	nt
COc1ccc(C2CC(c3ccc(C)o3)=NN2C(C)=O)cc1 (configuration not stated)	?	?	?	12.6µM	?	?
CS(=O)(=O)c1ccc2nc(NC(=O)c3ccc(Cn4cc(Br)cn4)o3)sc2c1	4.78µM	i	i	nt	i	?
CCOC(=O)C1=C(C)NC(=S)NC1c1ccc(-c2cccc(Cl)c2C)o1 (configuration not stated)	i	i	i	i	20.6µM	i
Cc1ccc(NC(=O)COC(=O)Cn2c(C)csc2=O)cc1C	i	i	i	i	i	i
O=C(Nc1ccccc1C(=O)N1CCCCCC1)c1ccc(F)cc1	i	i	i	nt	i	i
c1ccc(-n2ncc3c(NC4CCCC4)ncnc32)cc1	4.8µM	nt	nt	nt	nt	nt
O=C(CNC(=O)c1ccccn1)N=Nc1c(O)[nH]c2ccccc12	15µM	i	i	nt	?	i
COc1cccc(-c2cc(C(=O)Nn3cnnc3)c3ccccc3n2)c1	0.953µM	i	i	i	i	i
Cc1ccc(NC(=O)CN(C)C(=O)c2cc3c(s2)CCCCC3)cc1	i	i	i	nt	i	i
CC(=O)c1cc(NC(=O)c2ccc(C)cc2)c(=O)oc1C	17µM	?	i	nt	?	i
CN(c1ccc(C(=O)Nc2cccc(O)c2)cc1)S(=O)(=O)c1ccccc1	i	i	i	nt	?	i
O=C(c1cc(-c2ccccc2Cl)nc2ccccc12)N1CCN(c2ccccn2)CC1	nt	i	nt	nt	23µM	nt
NC(=O)C1CC(=O)N(c2ccc(OCc3c(F)cccc3Cl)cc2)C1 (configuration not stated)	i	i	i	nt	i	i
CCc1ccccc1N(C)C(=O)Cn1cnc2sc(C)c(S(=O)(=O)N3CCC(C)CC3)c2c1=O	i	nt	nt	i	nt	nt
O=C(NC(=S)NCCO)c1cn(-c2ccccc2)nc1-c1ccccc1	?	i	i	nt	?	i
SMILES	FLuc modulator	ELG1 genotoxic	Rab9 prom act	SMN2 splice enh	ELG1 repair inh	NPC1 prom act
CN(CC(=O)Nc1ccc(F)cc1)C(=O)C1CCCC1	i	i	i	nt	i	i
CCOc1ccc2nc(N(Cc3ccccc3)C(=O)CCNC(C)=O)sc2c1	i	i	i	nt	?	i
N[C@H](Cc1ccc(O)c(O)c1)C(=O)O	nt	nt	nt	i	nt	nt
Brc1ccc(CN2CCc3nc(Nc4ccccc4)ncc3C2)s1	i	nt	nt	nt	nt	nt
O=c1c2ccccc2nc2ccc(N3CCOCC3)nn12	16.9µM	?	?	?	?	?
CC(C)C(=O)OCC(=O)Nc1ccc(N=Nc2ccccc2)cc1	?	20.6µM	0.794µM	11.2µM	?	2.51µM
Cc1ncc([N+](=O)[O-])n1CC(=O)Nc1ccc(Br)cc1	i	i	i	nt	i	i
Cc1ccc(NC(=O)c2cccs2)cc1	12µM	13µM	2.5µM	?	?	2.5µM
Cc1ccc(-n2cc(CNCCN3CCOC3=O)c(-c3ccc(F)cc3)n2)cc1	7.6µM	i	i	nt	?	i
COC(=O)C1=CN(c2cccc(C)c2)C=C(C(=O)OC)C1c1cc(OC)c(O)c([N+](=O)[O-])c1	16.9µM	i	i	i	i	i
Fc1ccccc1CSCc1nc2ccccc2[nH]1	17µM	?	2.8µM	10µM	?	4µM
CN1C(=O)C2(C(C#N)=C(N)N(c3cc(Cl)cc(Cl)c3)C3=C2C(=O)CCC3)c2ccccc21 (configuration not stated)	i	i	i	i	10.3µM	i
Cc1ccnn1CC(=O)N/N=C/c1cn[nH]c1-c1ccccc1	i	i	i	nt	i	i
CC1CN(S(=O)(=O)c2ccc(C(=O)Nc3nnc(-c4ccco4)o3)cc2)CC(C)O1 (configuration not stated)	i	i	i	i	18.3µM	i
Cc1cccc(-n2ncc3c(Nc4c(C)cc(C)cc4C)ncnc32)c1	i	nt	nt	nt	nt	nt
CCN(CC)S(=O)(=O)c1cccc(NC(=O)c2ccc(Br)cc2)c1	?	i	i	i	?	i
CCn1c(=S)[nH]c2sc3c(c2c1=O)CCCC3	?	i	i	nt	i	i
